Experimental data reported in the supplement of paper PMC6555819.

What was measured:
Assay in all cases: PBM binding z-score (relative to random genomic background probes); higher = stronger binding; sequences stand for … in GC…GCGATTGACAGCGTAGAATGAAGG
[1] = tested on: PPARg:RXRa DBDmut IVT, anti-RXR (DBD mutation: RXRa K156A/R161A, NR concentration 270 nM, RXRa partner concentration 90 nM)
Summary of the method: (§1)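 Binding z-scores were set against random background probes. The data came from custom Agilent 4×180K protein-binding microarrays carrying double-stranded probes with 34-nt variable regions, incubated 1 h with ligand-free nuclear receptor dimers. Partner-specific antibodies detected binding, and scanned fluorescence was regression-normalized.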

[2] = tested on: PPARg:RXRa IVT, anti-PPARg (NR concentration 270 nM, RXRa partner concentration 90 nM)
Summary of the method: as §1

[3] = tested on: PPARg DBDmut:RXRa IVT, anti-PPARg (DBD mutation: PPARg1 K132A/R137A, NR concentration 270 nM, RXRa partner concentration 90 nM)
Summary of the method: as §1

[4] = tested on: PPARg DBDmut IVT, anti-PPARg (DBD mutation: PPARg1 K132A/R137A, NR concentration 270 nM)
Summary of the method: as §1

[5] = tested on: PPARg homodimer (NR concentration 180 nM)
Summary of the method: as §1

[6] = tested on: PXR:RXRa (NR concentration 270 nM, RXRa partner concentration 90 nM)
Summary of the method: as §1

[7] = tested on: PXR homodimer (NR concentration 270 nM)
Summary of the method: as §1

[8] = tested on: RARa:RXR (NR concentration 270 nM, RXRa partner concentration 90 nM)
Summary of the method: as §1

[9] = tested on: RARa homodimer (NR concentration 270 nM)
Summary of the method: as §1

[10] = tested on: RARb:RXRa (NR concentration 270 nM, RXRa partner concentration 90 nM)
Summary of the method: as §1

Sequence | PBM binding z-score [1] | PBM binding z-score [2] | PBM binding z-score [3] | PBM binding z-score [4] | PBM binding z-score [5] | PBM binding z-score [6] | PBM binding z-score [7] | PBM binding z-score [8] | PBM binding z-score [9] | PBM binding z-score [10]
CCTTACGAGTCACTCCAGGTTATAGCATCGGAGT | 0.574 | 0.424 | 0.623 | 0.364 | 1.41 | 1.2 | 1.12 | 0.999 | 1.56 | 0.664
GCTATTTGTTGAAAGGGCAACCGAATGATTCTCG | 0.563 | 0.804 | 0.209 | 0.611 | 1.53 | 0.686 | 0.462 | 1.01 | 1.45 | 1.98
GCGACTGGGGCGTCAGCAGGTTACCATAACTTAA | 0.993 | 0.504 | -1.26 | -0.889 | -0.668 | -0.181 | -0.71 | 0.206 | -1.15 | 0.327
CCGAGTAGGTTATGGGGCAATCAGGCAACGGTGA | 3.71 | 3.81 | -0.0155 | -0.785 | 0.948 | 0.118 | -0.0981 | 0.631 | 0.26 | 1.11
TTACTAAGGTGAGCTGAGGTCGTTGATCCAACTC | 2.04 | 2.66 | 0.501 | 0.0653 | 0.306 | 5.17 | 0.515 | 2.16 | -0.407 | 2.07
GGAACGAGCGCATTCGAGTTGATAGCATGGCGAT | -0.641 | -0.81 | -0.918 | -0.781 | -1.13 | -0.904 | -0.628 | -1.29 | -0.875 | -1.26
CCGACAGGGGCAAGGTTACCATAACGCACAGCCA | -0.0279 | 0.0813 | -0.56 | -0.66 | 0.577 | 0.585 | 0.0826 | 1.26 | 0.048 | 2.1
ATCTCTGGGTAACAAGTTCAGTGAAAGAGAGGAC | 2.93 | 2.94 | 0.76 | 0.979 | 1.27 | 1.87 | 1.92 | 0.922 | 1.24 | 1.75
TTACCCAGGTGAAGGTCGTTGATCCCTCTGTAGA | 1.24 | 2.58 | -0.304 | -0.0545 | 0.499 | 1.12 | 0.0205 | 1.6 | -1.08 | 1.23
TCGAGTAGGTTAGGCGGGGCATTCAGCCAACATA | 1.73 | 1.84 | 0.466 | 0.361 | -0.143 | 0.191 | -0.273 | 0.0737 | -0.554 | 0.48
TATACAGGGTCAAAGACCAGAGTACGAATGTCGA | 2.05 | 4.19 | 1.75 | 1.67 | 1.9 | 3.65 | 0.419 | 4.04 | 0.668 | 4.25
TCTTGTAAATCAAGCAGGTTAAGAAAGCCTGAGT | 1.54 | -0.000502 | -0.116 | 0.31 | -0.337 | 0.678 | 0.119 | 0.64 | 0.0275 | 0.495
TCGAGTACGTTACCAATGGGGCATTCAGCTTTCT | 0.846 | -0.201 | -0.329 | -0.495 | -0.459 | 0.154 | -0.778 | 0.193 | -0.477 | 0.0471
CGTCCAAGGTCAATGCTACGTCAGTGAAAGCATT | 3.21 | 3.16 | 1.41 | -0.403 | 2.71 | 3.7 | 0.586 | 3.85 | 0.867 | 4.96
CGTCCAAGGTCAGCAGGTCAGTGATAGCGACGTG | 3.28 | 3.76 | -0.113 | -0.161 | 2.53 | 3.41 | 0.512 | 4.49 | 1.26 | 5.45
ATATGTAGGTTAAGGGTCATTCATGTTGGTTCGC | 7.75 | 8.04 | 2.47 | 1.44 | 3.15 | 4.77 | 1.38 | 5.63 | 2.15 | 3.6
TCTATTAGTTGATTAGAGCAACCGAAACAGCGGA | 1.66 | 0.345 | 0.782 | 0.622 | -0.0743 | 0.128 | -0.0101 | 0.143 | 0.166 | 0.00144
CGTCAAATTTCAACTAAGGTAACGTAAAGCACGC | 0.435 | 0.656 | 1.41 | 1.4 | 0.372 | 0.319 | 0.588 | 0.981 | 1.04 | 0.603
CCTAGGAGGCCAATCTGGGTCACTCAAGGCTTGA | 4.15 | 5.21 | -0.00134 | -1.3 | 0.591 | 1.97 | -0.291 | 1.64 | -0.236 | 1.94
GCTAGTTGGTCAGTAAAAGGCCACACACCGGTCG | -0.0753 | 0.216 | -0.775 | -1.15 | 0.58 | -0.0291 | -0.108 | 0.345 | -0.305 | 1.42
CACACTAGGTCACCGGAAGGTCAAAGTCCGCATG | 7.26 | 8.19 | 3.49 | 0.952 | 7.05 | 6.16 | 2.43 | 7.66 | 2.69 | 5.52
TCTTGTAGATCAAGAGGAGGTTAAGAAAGATCGA | 1.29 | 0.615 | 0.0065 | 0.335 | 0.153 | 0.769 | -0.0434 | 1.09 | 0.139 | 0.364
CGAACTAGGTCAAGGACAGTGAATCTCCGCACGC | 8.2 | 8.25 | 4.79 | 1.98 | 2.91 | 1.18 | -0.052 | 2.3 | 0.629 | 3.94
CCCGCTAGGTCAATGGTCAGCTAAAGCAGCTCGC | 4.1 | 3.83 | -0.504 | -0.484 | 1.55 | 1.09 | -0.582 | 1.91 | -0.541 | 3.78

Sequence | PBM binding z-score [1] | PBM binding z-score [2] | PBM binding z-score [3] | PBM binding z-score [4] | PBM binding z-score [5] | PBM binding z-score [6] | PBM binding z-score [7] | PBM binding z-score [8] | PBM binding z-score [9] | PBM binding z-score [10]
AGTCAAAGTTCACTAGGAAACGTAAGATTCAGCT | 0.0474 | 2.6 | 1.13 | 0.557 | 2.18 | 3.61 | 2.13 | 2.66 | 0.899 | 4.84
CGTCCAAGGTCAAAGGTCAGTCAAGAGATGACGG | 3.88 | 5.75 | 0.706 | -0.299 | 2.8 | 7.08 | 1.81 | 9.03 | 1.5 | 5.97
TAGCCTCGGTCATGCGGGCCAGTATAGTGTCGGC | -0.364 | 0.336 | -0.318 | -0.413 | -0.406 | -0.524 | -0.81 | -0.296 | -0.888 | 2.36
AGAATGAGGTTATTAAGATCAGGGAGTTGCGGTC | 3.18 | 2.67 | 0.214 | 0.57 | 0.895 | 1.46 | 0.973 | 1.44 | 0.946 | 1.4
CCTAGCAGGCAAATCTGGGTCACTCAAGGCTTGA | 4.27 | 5.25 | -0.619 | -1.06 | 0.358 | 0.746 | -0.354 | 0.989 | -0.416 | 1.16
GCTATTAGTTGAAAGTGCAACCGAATGATTCTCG | 0.238 | 0.262 | 0.449 | 0.384 | 0.768 | 0.683 | 0.384 | 0.526 | 0.153 | 0.775
CCTATTAGTTCACCATAAGGGCAACCGAAGCTCG | 0.837 | 0.596 | 0.806 | 0.145 | 1.92 | 2.63 | 1.48 | 2.33 | 1.26 | 3.21
ATCTCGAGGTAACCAAGTTCAGTGAATGCCGAAC | 0.433 | 1.72 | 0.594 | 0.0274 | -0.0303 | 3.06 | 2.57 | 1.04 | -0.305 | 1.5
GATCGGAGGACAAGGTCAGAGCTTTGTCCGTAGA | -0.00086 | 0.881 | -0.747 | -1.99 | 0.29 | 1.76 | -0.362 | 2.03 | -0.62 | 3.47
CCGATTAGTTGACCATAAGGGCAACCGAAGCTCG | 0.626 | 0.151 | 0.0233 | -0.144 | 0.907 | 0.523 | 0.00458 | 0.703 | 0.65 | 1.46
ATCTCTAGGTAACAAGTTCGGTGAAAGAGAGGAC | 3.31 | 2.96 | 1.06 | 0.893 | 1.01 | 0.677 | 0.713 | 0.675 | 0.59 | 0.969
CCTACTGGGCCACGAACGGTCATTGATTCAGTGA | 5.64 | 4.88 | -0.4 | -0.69 | 0.254 | -0.201 | -0.435 | 0.0689 | -0.329 | 1.42
GGAACGAGGGCAAAGTTAATAGCATCTGTCGACG | 4 | 4.19 | 0.116 | -0.54 | 0.877 | 1.19 | 0.225 | 1.24 | 0.00739 | 2.55
TTACCAAGGCGAAGGTCGTTGATCCCTCTGTAGA | 0.0514 | 1.72 | -0.587 | -0.677 | 1.25 | 1.16 | 0.0255 | 1.26 | -0.525 | 0.787
CATAAAGGGTCAGCTAGGCCAGAGTAGGGACGGC | 1.58 | 2.9 | 0.703 | 0.0542 | 2.26 | 2.18 | -0.269 | 3.32 | 0.796 | 4.9
TCTTGTAGATCAAAGGTTTAGAAAGCCGAAGCCT | 1.79 | 1.19 | 0.53 | 0.0845 | 0.307 | 0.16 | -0.198 | 0.358 | -0.0128 | -0.0359
ATCTCTAGGTATAAGTTCAGTGAATCCCGAGGAT | 0.227 | 0.858 | 1.41 | 1.22 | 0.751 | 1.44 | 2.32 | 0.493 | 1.02 | 1.73
GATACAGGGTCAGATAGAGGCCAGAGTATGGAAA | 1 | 2.53 | 1.35 | 0.368 | 2.7 | 3.26 | 0.844 | 4.13 | 0.243 | 3.97
ACTATTAGTTGACTTAGGGCAACCTATACGACGC | 0.195 | 0.726 | 1.42 | 1.54 | 0.623 | 0.356 | 0.265 | 0.516 | 0.697 | 0.924
CTCGAAAGGTCGGTTGAGGTGTGTATACGGATAA | -0.0512 | 0.529 | 0.177 | -0.218 | 0.679 | 1.43 | 0.289 | 1.53 | -0.365 | 2.68
AATACAGGGTCACCAGGCCAGAGTAGGTACGAAT | 3.62 | 5.06 | 1.5 | 0.986 | 2.07 | 4.02 | 0.26 | 5.4 | 0.737 | 4.53
GCATATAGGTAATACAAGGTGTAAGTCCGATTGT | 4.05 | 2.41 | 0.78 | 0.908 | 0.475 | -0.257 | -0.0468 | 0.0684 | 0.804 | -0.269
ATATGTAGGTTATCGGGTCAGTCAGTTTGCGCAT | 7.7 | 7.77 | 4.15 | 2.31 | 2.57 | 2.53 | 2.52 | 2.6 | 1.19 | 2.55
AGAATGAGGTTACCAACGATCAGGGAAACGCTTG | 3.37 | 3.5 | 0.997 | 1.46 | 0.587 | 0.991 | -0.0709 | 2.01 | -0.203 | 1.83
